The record followed here is PubChem BioAssay.

Each structure is given as a SMILES string. The list shows a part of the results. Active and inactive are the calls of the source.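 How the source made its calls, unless noted: active means inhibition reaching about 45% at 4 µM in either replicate (limit read from the data); inactive means the rest.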

For orientation: inhibition means the change of the read-out against control, counted positive when it falls.

A short description of assay [1]: lowers stimulated NF-kB luciferase signal in Jurkat – cell-based, luminescence, single concentration, T-cell NF-kB inhibitor project, confirmation (AID 435020).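 Further: plate controls were PMA/ionomycin stimulated DMSO wells for no effect and unstimulated DMSO wells for full effect.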 As to conditions: PMA/ionomycin-induced, 16 h, at 4 µM, stronger effect = higher value.
Assay [2] is described as follows: PPC-1 cell viability loss – ATP content luminescence, cytotoxicity control for TRAIL apoptosis potentiator project, confirmation (AID 1447;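 active means reconfirmed compounds whose average cytotoxicity reaches 50% or more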;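 further: 0% = DMSO-treated cells and 100% = wells holding medium but no cells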). Particulars: PPC-1 viability, ATPlite luminescence, overnight; at 5 µM; stronger effect = higher value.
Assay [3] has as its target Sentrin-specific protease 8 (Homo sapiens) (UniProt Q96LD8). The assay is described as follows: human SENP8 peptidase blockers, hit retest – biochemical, luminescence, single concentration, confirmation (AID 488912;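 active means mean inhibition across replicates above about 50%, limit read from the data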). Particulars: Recombinant SENP8, Z-RLRGG-aminoluciferin luminescence, 60 min; at 12.5 µM; stronger effect = higher value.
The target of assay [4] is Sentrin-specific protease 6 (Homo sapiens) (UniProt Q9GZR1). The assay is described as follows: inhibition of human SENP6 catalytic domain – biochemical, luminescence, single concentration, confirmation (AID 488915;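 active means mean inhibition above about 50% in the one-dose retest, limit read from the data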). As to conditions: recombinant SENP6, Z-RLRGG-aminoluciferin luminescence; at 12.5 µM; stronger effect = higher value.
Sequence of Sentrin-specific protease 6 (Homo sapiens) (Q9GZR1 628-1112 limits assumed): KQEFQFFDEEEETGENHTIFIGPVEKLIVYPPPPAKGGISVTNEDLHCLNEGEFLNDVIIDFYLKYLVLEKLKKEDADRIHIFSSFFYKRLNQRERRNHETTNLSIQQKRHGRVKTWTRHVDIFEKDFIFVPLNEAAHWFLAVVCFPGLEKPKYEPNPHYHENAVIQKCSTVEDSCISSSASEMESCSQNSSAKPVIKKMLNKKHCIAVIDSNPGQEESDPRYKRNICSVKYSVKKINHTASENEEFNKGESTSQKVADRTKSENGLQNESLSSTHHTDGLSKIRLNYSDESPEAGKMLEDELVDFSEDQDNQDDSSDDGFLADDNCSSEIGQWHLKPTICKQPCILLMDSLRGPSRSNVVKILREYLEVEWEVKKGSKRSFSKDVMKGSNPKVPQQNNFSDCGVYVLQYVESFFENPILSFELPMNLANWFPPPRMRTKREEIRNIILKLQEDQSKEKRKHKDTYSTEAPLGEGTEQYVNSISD
Assay [5] deals with Sentrin-specific protease 7 (Homo sapiens) (UniProt Q9BQF6). The assay is described as follows: human SENP7 peptidase blockers, hit retest – biochemical, luminescence, single concentration, confirmation (AID 488917;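 active means mean inhibition above about 50% in the one-dose retest, limit read from the data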). Particulars: recombinant SENP7, Z-RLRGG-aminoluciferin luminescence, 40 min; at 12.5 µM; stronger effect = higher value.
Sequence of Sentrin-specific protease 7 (Homo sapiens) (Q9BQF6 706-1050 limits assumed): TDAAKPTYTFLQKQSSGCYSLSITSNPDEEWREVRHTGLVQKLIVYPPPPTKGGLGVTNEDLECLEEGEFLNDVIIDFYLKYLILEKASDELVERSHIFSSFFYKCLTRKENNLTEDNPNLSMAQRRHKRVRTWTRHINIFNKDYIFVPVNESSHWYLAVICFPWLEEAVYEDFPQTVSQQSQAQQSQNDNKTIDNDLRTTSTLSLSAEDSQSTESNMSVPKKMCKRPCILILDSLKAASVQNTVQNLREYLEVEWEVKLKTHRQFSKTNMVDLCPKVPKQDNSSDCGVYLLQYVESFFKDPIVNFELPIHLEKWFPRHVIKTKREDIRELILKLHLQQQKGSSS
The target of another assay is Caspase-3 (Homo sapiens) (UniProt P42574). The assay is described as follows: human caspase-3 activity blockade, out-of-family – biochemical, single concentration, selectivity assay for SENP inhibitor project, confirmation (AID 488918;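 active means mean inhibition above about 50%, limit read from the data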;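 further: plate controls were enzyme with DMSO for no effect and wells without caspase-3 for full effect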). As to conditions: purified caspase-3, Z-DEVD-aminoluciferin luminescence, 60 min; at 12.5 µM; stronger effect = higher value.
Sequence of Caspase-3 (Homo sapiens) (P42574 28-227 limits assumed): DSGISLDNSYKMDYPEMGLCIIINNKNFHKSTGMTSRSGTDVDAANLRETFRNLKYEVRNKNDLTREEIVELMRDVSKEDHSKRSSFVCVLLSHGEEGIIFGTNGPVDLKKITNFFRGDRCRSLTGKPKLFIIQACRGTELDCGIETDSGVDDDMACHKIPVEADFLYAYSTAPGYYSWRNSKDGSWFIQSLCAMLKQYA
Assay [6] can be described thus: Ultra-Glo luciferase signal interference – biochemical, single concentration, SENP8 reaction pre-completed, artefact control for SENP inhibitor project, confirmation (AID 488919;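 active means mean inhibition above about 50% when retested at one dose, limit read from the data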;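 further: plate controls were DMSO wells with completed reaction for no effect and substrate without enzyme for full effect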). Particulars: Pre-incubated SENP8/Z-RLRGG-aminoluciferin, luciferase luminescence interference; at 12.5 µM; stronger effect = higher value.
A short description of assay [7]: inhibition of PEG-3 promoter luciferase signal – cell-based, HeLa, luciferase reporter, single concentration, confirmation (AID 602417;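 active means at 20 µM dose, 40% or more inhibition averaged across four replicates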). Particulars: HeLa PEG-Prom luciferase reporter, luminescence, overnight; at 20 µM; stronger effect = higher value. A general note: In a reporter assay the amount or activity of a reporter protein is the signal.
The nature of assay [8]: HIF-2a driven luciferase blockers, single dose – luminescence, 786-0 RCC cells, confirmation (AID 651580;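 active means mean inhibition across four replicates of at least 40 percent at the single tested concentration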). As to conditions: HIF-2a luciferase reporter luminescence, overnight, at 18.8 µM, stronger effect = higher value.
Assay [9] is described as follows: HIF-1a luciferase reporter signal reduction – MiaPaCa-2 cells, single concentration, counter-screen for HIF-2a inhibitor project, confirmation (AID 651589;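 active means mean inhibition of the reporter signal across four replicates at the single tested dose of 50% or more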). As to conditions: MiaPaCa-2 HIF-1a luciferase reporter, desferoxamine, overnight; at 18.8 µM; stronger effect = higher value.
Assay [10] addresses PEG-3 (UniProt Q6IN02). The assay is described as follows: inhibition of PEG-3 promoter-driven reporter – cell-based, HeLa, luciferase, CREF/GAPDH counter-screen panel, dose response (AID 624167). Particulars: CREF/GAPDH counter-screens; HeLa PEG-Prom luciferase reporter, overnight, run 1, dose range 1, at 100 µM (top of the series) unless noted. (Counterscreens check selectivity or assay interference.)

The target in assay [11] is PEG-3 (UniProt Q6IN02). The assay is described as above. Particulars: CREF/GAPDH counter-screens; HeLa PEG-Prom luciferase reporter, overnight, run 2, dose range 1, at 100 µM (top of the series) unless noted.
Sequence of PEG-3 (Q6IN02 whole entry, looked up): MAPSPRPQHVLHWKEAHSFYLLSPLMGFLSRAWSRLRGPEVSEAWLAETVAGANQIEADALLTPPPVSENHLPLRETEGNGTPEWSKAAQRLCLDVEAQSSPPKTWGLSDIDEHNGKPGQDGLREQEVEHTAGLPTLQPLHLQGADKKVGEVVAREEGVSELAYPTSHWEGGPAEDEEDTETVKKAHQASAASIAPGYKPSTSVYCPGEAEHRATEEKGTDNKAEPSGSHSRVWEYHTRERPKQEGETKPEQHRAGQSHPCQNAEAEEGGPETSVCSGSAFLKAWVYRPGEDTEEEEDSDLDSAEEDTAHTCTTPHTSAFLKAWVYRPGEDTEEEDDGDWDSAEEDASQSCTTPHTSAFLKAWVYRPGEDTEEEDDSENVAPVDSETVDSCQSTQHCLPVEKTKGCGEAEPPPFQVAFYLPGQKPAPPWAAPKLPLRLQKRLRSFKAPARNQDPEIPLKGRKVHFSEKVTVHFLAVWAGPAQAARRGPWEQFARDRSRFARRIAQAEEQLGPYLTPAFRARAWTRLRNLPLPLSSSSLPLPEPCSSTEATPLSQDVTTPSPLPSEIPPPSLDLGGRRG
For assay [12], the system named is Rat fibroblasts (CREF). The assay is described as above. Particulars: CREF/GAPDH counter-screens; run 1, dose range 1, at 100 µM (top of the series).
Assay [13] relates to Rat fibroblasts (CREF). Described as above. As to conditions: CREF/GAPDH counter-screens; run 2, dose range 1, at 100 µM (top of the series).
For assay [14], the target named is Tumor necrosis factor receptor superfamily member 10B (Homo sapiens) (UniProt O14763). The assay is described as follows: viability loss of caspase-8 NB7 cells with TRAIL – with/without TRAIL, luminescence panel, confirmation (AID 651596; in the data active means activity above about 50%). Particulars: NB7 neuroblastoma + caspase-8, TRAIL sensitization, NB7 Caspase-8, with TRAIL, mean of runs, at 10 µM, stronger effect = higher value.
Sequence of Tumor necrosis factor receptor superfamily member 10B (Homo sapiens) (O14763 whole entry, looked up): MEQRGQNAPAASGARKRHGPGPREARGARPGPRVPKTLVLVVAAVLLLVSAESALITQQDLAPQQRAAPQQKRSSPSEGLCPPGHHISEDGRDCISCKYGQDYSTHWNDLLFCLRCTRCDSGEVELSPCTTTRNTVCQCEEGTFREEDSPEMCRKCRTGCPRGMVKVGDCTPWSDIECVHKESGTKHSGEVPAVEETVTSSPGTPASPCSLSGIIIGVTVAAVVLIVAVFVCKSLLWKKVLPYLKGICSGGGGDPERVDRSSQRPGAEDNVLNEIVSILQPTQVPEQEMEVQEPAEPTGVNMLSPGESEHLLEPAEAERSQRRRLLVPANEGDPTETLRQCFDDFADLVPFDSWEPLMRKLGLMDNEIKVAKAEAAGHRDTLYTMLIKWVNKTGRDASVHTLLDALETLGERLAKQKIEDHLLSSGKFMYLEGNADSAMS

Assay in assay [15]: as above
As to conditions: NB7 neuroblastoma + caspase-8, without TRAIL, NB7 Caspase-8, without TRAIL, mean of runs, at 10 µM.

Assay [16] in a line: Brca1-Bard1 BiLC signal decrease – luminescence, single concentration, counter-screen for Mdm2/MdmX interaction inhibitor project, confirmation (AID 504668; call rule not given here). Particulars: Brca1/Bard1 bimolecular luciferase complementation counterscreen, at 8 µM, stronger effect = higher value.
The nature of assay [17]: PERK-eIF2a-CHOP pathway stimulators, retested – cell-based, CHO-CHOP luciferase reporter, single concentration, confirmation (AID 463112; in the data active means activation above about 33%;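 further: 0% = DMSO wells and 100% = tunicamycin 10 µg/mL wells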). As to conditions: CHO-CHOP cells, CHOP-luciferase reporter luminescence; at 10 µM; stronger effect = higher value; percent of tunicamycin response, DMSO as zero.

Sequence of Sentrin-specific protease 8 (Homo sapiens) (Q96LD8 whole entry, looked up, the tested form may be a part): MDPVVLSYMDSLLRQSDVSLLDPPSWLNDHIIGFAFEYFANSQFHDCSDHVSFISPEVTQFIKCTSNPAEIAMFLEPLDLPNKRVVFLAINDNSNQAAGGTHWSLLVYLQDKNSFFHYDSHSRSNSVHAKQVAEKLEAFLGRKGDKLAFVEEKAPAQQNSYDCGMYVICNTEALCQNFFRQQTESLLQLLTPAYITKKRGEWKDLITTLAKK

Take `O=C(COC(=O)c1ccc(F)cc1)NCC1COc2ccccc2O1` (configuration not stated): the inhibition in assay [1] was 12.1% (inactive).

Regarding `O=c1cc(-c2ccccc2)[nH]c2cc(F)ccc12`, the inhibition in assay [1] is 46% (inactive).

Regarding `COc1cc(SC)ccc1C(=O)Nc1nc(C)cs1`, the cytotoxicity in assay [2] is 95.8% (active). The inhibition in assay [3] was 89.6% (active); in assay [4] it was 98.7% (active); in assay [5], 100% (active); with Caspase-3 (Homo sapiens), 95.3% (active); in assay [6], 46.2% (inactive); in [7] it was 83% (active). For the same compound, the inhibition in assay [8] was 92.8% (active); in [9] it was 96.9% (active); with PEG-3 [10] it was 96.4%; in the assay with PEG-3 [11] it was 95.2%; with Rat fibroblasts (CREF) [12] it was 98.6%; in the assay on Rat fibroblasts (CREF) [13], 99.8%. Further, the values for the activity in assay [14] and in assay [15] were 98.2% and 97.8%, respectively.

Take `COc1ccc(NC(=O)/C(Cl)=C(/Cl)S(=O)Cc2ccc(C)cc2)cn1` (configuration not stated): the inhibition in assay [1] was 100% (active).

Take `C/C(=N\NC(=O)c1ccccc1F)c1ccccn1`: the inhibition in [1] was 4.3% (inactive).

Consider `CC(=O)c1sc(NC(=O)c2ccc(C)cc2)nc1C`, for which the cytotoxicity in assay [2] was 52.3% (active). The inhibition in [3] is -24.9% (inactive); in assay [4], -17.1% (inactive); in assay [5], 3.1% (inactive); with Caspase-3 (Homo sapiens), 6% (inactive); in assay [6], -5.6% (inactive). The activity in assay [14] came out at 68.5%; in assay [15] it was 68.1%.

On to `Cc1ccc2nc(-c3ccncc3)cc(C(=O)Nc3ccc(OC(F)F)cc3)c2c1`, for which the inhibition in assay [1] is 28.2% (inactive).

With `Cc1nc2cc(NC(=O)Nc3cccc(F)c3)ccc2n1C`, the cytotoxicity in assay [2] is 51.2% (active). The figures for the activity in assay [14] and in assay [15] were 72.3% and 65.2%, respectively.

Turning to `Cn1nccc1C(=O)NC1CCCc2c1cnn2-c1ccc(F)cc1F` (configuration not stated), the inhibition in assay [1] was 76.3% (active).

Take `O=C(Nc1ccccc1Cl)/C(Cl)=C(\Cl)S(=O)c1ccccc1` (configuration not stated): in [1], the inhibition is 59.8% (active).

`Cc1ccc(-c2cn3cc(C)ccc3n2)cc1`: in assay [2], the cytotoxicity is 85.8% (active). The inhibition was 54.3% (active) in assay [3]; 91.7% (active) in [4]; 101% (active) in [5]; 95% (active) in the assay with Caspase-3 (Homo sapiens); 39.4% (inactive) in assay [6]; 29% (active) in assay [16]. Also, the inhibition in assay [7] was 82% (active); in the assay with PEG-3 [10] it was 96.6%; in the assay with PEG-3 [11] it was 96.4%; in the assay on Rat fibroblasts (CREF) [12], 98.1%; in the assay with Rat fibroblasts (CREF) [13] it was 96.8%.

`COc1cc(SC)ccc1C(=O)Nc1cc(C)ccn1`: the cytotoxicity in [2] was 53.4% (active). The inhibition was 39.8% (inactive) in [3]; 40.9% (inactive) in assay [4]; 78.8% (active) in assay [5]; 43.8% (inactive) with Caspase-3 (Homo sapiens); 51% (active) in assay [6].

As to `COc1ccccc1N1CCN(C(=O)c2cc(=O)c3cc(C)cc(C)c3o2)CC1`, the inhibition in assay [1] was 54% (active).

With `Cc1c(/C=N\NC(=O)c2cc3ccccc3o2)c2ccccc2n1C`, the inhibition in assay [1] was -0.3% (inactive).

For `CCOC(=O)c1ccc(NC(=O)Cn2cnc3cc(C)c(C)cc32)cc1`, the inhibition in assay [1] was 66.2% (active).

For the compound `Cc1ccccc1Nc1nc(N)nc(CSc2ccccc2)n1`, the inhibition in assay [1] was -82.8% (inactive).

On to `COc1ccc(Nc2nc(-c3ccccc3)cs2)cc1`, for which the inhibition in [1] was -140% (inactive); in [3], 49.3% (inactive); in assay [4], 89.6% (active); in assay [5] it was 100% (active); with Caspase-3 (Homo sapiens), 83.7% (active); in assay [6] it was 53.8% (active).

With `O=C(Nc1ccc2c(c1)CCC2)c1ccc(Br)s1`, the inhibition in assay [1] is -177% (inactive); in assay [3] it was 44.7% (inactive); in assay [4], 70.8% (active); in [5] it was 73.3% (active); with Caspase-3 (Homo sapiens) it was 47% (inactive); in assay [6] it was 24.2% (inactive).

Regarding `O=C(Nc1ccc2c(c1)OCCO2)C1CCCN(c2ncccn2)C1` (configuration not stated), the inhibition in assay [1] is -110% (inactive).

Take `Cc1ccc2nc(-c3ccc(NC(=O)CN(C)S(=O)(=O)c4ccccc4)cc3)sc2c1`: the inhibition in assay [1] was -82.4% (inactive).

In the case of `COc1ccc(N=C(C)c2sc3ccccc3c2O)cc1`, the inhibition in assay [1] is -7.85% (inactive); in [3] it was 16.5% (inactive); in assay [4] it was 19.5% (inactive); in assay [5], 14.7% (inactive); with Caspase-3 (Homo sapiens), 9.6% (inactive); in assay [6], -5.1% (inactive).

For `c1cnc(N2CCN(c3ccc4ccccc4n3)CC2)nc1`, the inhibition in [1] was -107% (inactive).

As to `Oc1ccc(/C=N/Nc2ccc(C(F)(F)F)cn2)cc1O`, in assay [1], the inhibition is -7.8% (inactive). Further, the activation in [17] was 68.9% (active).

Take `CCOc1ccccc1NC(=O)Cn1nnc(C(=O)NCc2cccs2)c1N`: the inhibition in [1] is 51.6% (active).

For the compound `CC(=O)c1ccc(Oc2cc(C)nc(-n3nc(C)cc3C)n2)cc1`, the inhibition in assay [1] was 58.9% (active).

Take `COc1cc(NS(=O)(=O)c2ccc3ccccc3c2)c2ncccc2c1`: the values for the inhibition in assay [1] and in assay [7] were 2.5% (inactive) and 43% (active), respectively. Also, the activation in [17] is 689% (active).

`Fc1ccccc1/C=N/Nc1cc(N2CCCCC2)ncn1`: the inhibition in assay [1] was -109% (inactive); in assay [3] it was 17.6% (inactive); in [4], 16.9% (inactive); in assay [5], 16.6% (inactive); in the assay with Caspase-3 (Homo sapiens) it was 25.2% (inactive); in assay [6], 6.6% (inactive).

On to `Cc1ccc(OCc2nc3ccccc3n2C)cc1`, for which the inhibition is -91.5% (inactive) in [1]; 8.9% (inactive) in assay [3]; 54.5% (active) in assay [4]; 79% (active) in assay [5]; 68% (active) in the assay with Caspase-3 (Homo sapiens); 18.5% (inactive) in assay [6].

As to `O=C(Nc1ccc2sc3ccccc3c(=O)c2c1)c1ccccc1Cl`, the inhibition in [1] was -104% (inactive); in assay [3] it was 6.3% (inactive); in [4], 0% (inactive); in assay [5], 13.5% (inactive); with Caspase-3 (Homo sapiens), 24.3% (inactive); in [6], 4.3% (inactive).

For `Cc1ccc(O)c(NC(=O)c2cc(-c3ccco3)on2)c1`, the inhibition in assay [1] was 52.2% (active); in [3] it was 30.6% (inactive); in assay [4] it was 36.5% (inactive); in assay [5], 81.1% (active); with Caspase-3 (Homo sapiens), 44.4% (inactive); in [6], 14.4% (inactive).
